# Source: PubChem BioAssay AID743269 (The Scripps Research Institute Molecular Screening Center, 2014)
# The whole screen tested about 370,000 compounds, of which about 2,400 (0.65%) were called active. The full list was thinned out, with actives kept by preference. A number with no mark means an inactive call.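 The calls were made as follows: active = inhibition above the screen-wide mean plus 3 SD (cut at about 13% in these data); inactive = the rest.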
# Test system: HIV-1 integrase (with human LEDGF/p75)
# Test: blockers of LEDGF/p75-dependent integrase strand transfer – biochemical, TR-FRET, high throughput, primary screen (AID 743269);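 also: signal is the Cy5 over europium emission ratio at 671 and 618 nm; 0% = plate median of compound wells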
# Conditions: TR-FRET IN-LEDGF/p75 DNA integration, Eu/Cy5; at 3.7 µM; stronger effect = higher value
row,Compound,inhibition
1,CC(=O)Nc1ccc(C(=O)OCC(=O)Nc2ccc([N+](=O)[O-])cc2C(F)(F)F)cc1,1.78%
2,COC(=O)c1cc(OC)c(OC)cc1NC(=O)CSc1ccc(C)cc1,-3.23%
3,COc1ccc2c(C(C)c3ccc(N)cc3)cn(C)c2c1 (configuration not stated),3.86%
4,COc1ccccc1-c1cc(C(=O)NCCCn2ccnc2)no1,16.7% (active)
5,COC(=O)C[C@@H]1CC[C@H]2[C@@H](COc3ccc(NS(=O)(=O)CC(F)(F)F)cc3C(=O)N2C)O1,-3.99%
6,O=C(C1CCN(S(=O)(=O)c2ccccc2)CC1)N1CCN(C2CCCCC2)CC1,-2.53%
7,O=C1CC(c2ccc3c(c2)OCO3)N=C2N(CC3CC3)C/C(=C/c3ccccc3)N12 (configuration not stated),-0.65%
8,O=C1CC[C@@]23CCCN2C(=O)CCC[C@H]3[C@H]1Cc1ccccc1,-0.34%
9,COc1ccc(C2CC(c3cccs3)=NN2c2nc(C)c(C(C)=O)s2)cc1OC (configuration not stated),-0.06%
10,Cn1ccc(=Nc2ccc(NC(=O)c3ccc(N=c4ccn(C)c5ccc([N+](=O)[O-])cc45)cc3)cc2)cc1,19.9% (active)
11,COC(=O)CC1CCc2cc(C)cc(C(CC(C)C)NC(=O)[C@H](CC(C)C)NC(=O)OCc3ccccc3)c2O1 (some centres not stated),-0.18%
12,CCOC(=O)c1cnc2sccn2c1=O,2.78%
13,COCCn1nnnc1C(c1ccccc1Cl)N1CCN(c2ccccc2OC)CC1 (configuration not stated),-2.12%
14,COC(=O)c1cccc(Cn2ccc3ccc(-c4ccc5ccn(C(=O)c6ccccc6C)c5c4)cc32)c1,1.28%
15,O=C(CSc1nc2ccccc2nc1N1CCCCC1)N1CCN(S(=O)(=O)c2cccc([N+](=O)[O-])c2)CC1,7.35%
16,COc1ccc(N2CCN(CCNS(=O)(=O)c3ccc(Cl)s3)CC2)cc1,-1.84%
17,COc1cc(NC(=O)C2CCCN(S(=O)(=O)c3ccc(C(C)(C)C)cc3)C2)cc(OC)c1 (configuration not stated),2.62%
18,CN1C(=O)c2cc(NS(C)(=O)=O)ccc2OC[C@@H]2O[C@@H](CC(=O)NCc3ccc(-c4ccccc4)cc3)CC[C@H]21,0.81%
19,O=C(Nc1ccccc1C(=O)N1CCCCC1)c1ccco1,6.1%

row,Compound,inhibition
1,CC(=O)OCC1(O)CC23CCC4c5ccoc5CCC4(C)C2CCC1C3 (configuration not stated),36.9% (active)
2,Cc1nc(CNc2ncnc3ccc(-c4ccc5c(c4)OCO5)cc23)cs1,-1.03%
3,CCCCC(=O)N[C@@H]1CC[C@@]23CCCN2C(=O)CCC[C@H]3[C@H]1C,0.47%
4,CCOC(=O)[C@@]12CN(C(=O)OC(C)(C)C)CC=C1N(Cc1ccc(OC)cc1)C(=O)[C@H]2CC(=O)NCc1ccc(OC)c(OC)c1,-2.96%
5,CC(CCN1CCC(C(O)(c2ccccc2)c2ccccc2)CC1)Oc1ccc(Cl)cc1 (configuration not stated),-0.76%
6,CCOc1ccc(-n2c(SCC(=O)Nc3cc(C)c(NC(=O)c4ccccc4)cc3OC)nnc2-c2cccc(Cl)c2)cc1,-4.78%
7,Cc1ccc(/C=C/C(=O)Nc2ccc([N+](=O)[O-])c(NC(=O)/C=C/c3ccc(C)o3)c2)o1,24.3% (active)
8,COc1ccc(-n2c(SCC(=O)Nc3ccc4c(c3)OCCO4)nnc2-c2ccc(Cl)cc2)cc1,3.45%
9,Cc1sc2nc(SCC(=O)c3ccc(O)c(O)c3)n(Cc3ccco3)c(=O)c2c1C,34.8% (active)
10,CN(C)[C@@H]1C(=O)C(C(N)=O)=C(O)[C@@]2(O)C(=O)C3=C(O)c4c(O)ccc(Cl)c4[C@@H](O)[C@H]3C[C@@H]12,38.5% (active)
11,CN(C)c1ccc(C(CC(=O)O)C(=O)O)cc1 (configuration not stated),18.1% (active)
12,CCOC(=O)c1[nH]c(C)c(C(=O)OCC(=O)N2c3ccccc3CC2C)c1C (configuration not stated),0.57%
13,CC(C)(C)c1ccc(C(=O)Nc2cc(Cl)c(Br)cc2C(=O)O)cc1,5.86%
14,COC1=C[C@H](C(=O)NCCNC(C)=O)[C@H](C)[C@@H](c2ccccc2)CC1=O,-0.49%
15,O=C(OCC#CCSc1nnc(-c2ccco2)o1)c1ccc(F)cc1,-2.28%
16,NNc1cccc(C=Cc2ccccc2)cc1=O,29.3% (active)
17,COc1ccc(CSc2nnc(-c3cccc(C)c3)n2C)cc1,1.05%
18,COc1cccc(N(C)C(=O)[C@@H](C)[C@@H](O)c2ccc3ccccc3c2)c1,2.81%
19,Nn1c(SCC(=O)Nc2ccc(S(N)(=O)=O)cc2)nnc1-c1n[nH]c2c1CCC2,5.06%

row,Compound,inhibition
1,Cc1ccc(-n2c(SCC(=O)Nc3ccc(S(=O)(=O)Nc4nccs4)cc3)nnc2-c2cccnc2)cc1,8.17%
2,COc1ccc(-c2cc(-c3nnc(SCc4ccc([N+](=O)[O-])cc4)n3N)[nH]n2)cc1,-1.38%
3,C=CCN1[C@@H](Cc2ccccc2)COc2cccc(N3CCSCC3)c2S1(=O)=O,1.03%
4,FC(F)(F)c1cccc(NC(=S)OC2CCC23CCC(c2ccccc2)CC3)c1 (configuration not stated),2.54%
5,Cc1ccc(-c2cnc(NC(=O)CCC(=O)N(C)Cc3ccccc3)n2C)cc1,38.1% (active)
6,O=C(CN1C(=O)c2ccccc2S1(=O)=O)N1CCc2ccccc21,-3.85%
7,O=C(NCc1ccc(Cl)cc1)C1CCCN(c2nc3ccccc3o2)C1 (configuration not stated),-2.98%
8,CC1(OC(=O)C2CCCC2)C(=O)C=C2C=C(c3ccc(C#N)cc3)OC=C2C1=O (configuration not stated),13.4% (active)
9,CCc1c(-c2ccccc2)nc(N)c(C#N)c1-c1cccs1,0.5%
10,CCC(=O)OCCCN1C(=O)CCC12CCC(c1ccccc1)CC2 (configuration not stated),2.48%
11,CCOC(=O)c1csc(NC(=O)C2CCCN(S(=O)(=O)c3ccc(Cl)s3)C2)n1 (configuration not stated),3.42%
12,O=S(=O)(Nc1ccc(O)c2ccccc12)c1ccc(OC(F)(F)F)cc1,16.5% (active)
13,O=C(CSc1nnc(-c2ccccn2)n1-c1ccc(Cl)cc1)Nc1ccccc1-c1ccccc1,-2.85%
14,Cc1cc(NS(=O)(=O)c2ccc(NC(=O)CSc3nnc(SCc4ccc(F)cc4)s3)cc2)nc(C)n1,-3.91%
15,COc1ccc(OC)c(NC(=O)CSc2nc(-c3ccccc3)cc(=O)[nH]2)c1,2.74%
16,C=CCN1C(=O)[C@@H](CC(=O)NCCCCc2ccccc2)[C@]2(C(=O)OCC)CCCCC/C=C/12,-2.38%
17,O=C(NCCCn1ccnc1)c1cc(-c2ccccc2)on1,1.32%
18,CCn1c(=O)n2n(c1=O)[C@@]1(C=C3CCCC[C@H]32)N=C(NC(=O)c2ccccc2)N(Cc2ccccc2)[C@H]1Cc1ccccc1,2.19%
19,O=C(O)C(CCc1ccccn1)c1ccccc1 (configuration not stated),0.2%
